{
  "source": "PubChem BioAssay AID624202",
  "about": "(National Center for Advancing Translational Sciences (NCATS), 2012)",
  "note": "Among all 380,000 compounds or so, about 4,000 (1.1%) were called active. Where a call stands in place of a potency, no number is given. Another 3% or so got no clear call; they are omitted. Calls follow the shape of the dose curve; as a rule, active = well fitted activation curve with a large enough effect; inconclusive = small, poorly fitted or top-dose-only effect; inactive = no such curve, though single readings can be large or run the other way. Many of the other results were omitted from the sample, so actives are more common in it than they were. Potency is read from the fitted curve at half-maximal effect.",
  "data": [
    {"assay": "qHTS Assay to Identify Small Molecule Activators of BRCA1 Expression; also: nearly all actives have a fitted effect of over 80% in size", "conditions": "MCF7-BRCA1-FFLuc reporter, luminescence, 48 h; series mostly up to 46.1 µM", "outline": "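48 h compound treatment of MCF7-BRCA1-FFLuc cells (phenol-red free MEM, 37 °C), then 15 min with luciferase substrate and luminescence imaging.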", "values": [
      {"smiles": "O=C(COc1ccccc1C(=O)Nc1ccccc1)Nc1cccc(F)c1", "Potency": "inactive"},
      {"smiles": "CC(=O)c1cccc(NC(=O)[C@@H](NC(N)=O)C(C)C)c1", "Potency": "inactive"},
      {"smiles": "COc1ccc(NC(=O)Cn2c(=O)n(Cc3ccc(C(=O)NCc4ccccc4Cl)cc3)c(=O)c3ccccc32)cc1", "Potency": "inactive"},
      {"smiles": "CCOc1ccc(CCNC(=O)c2cc3c(=O)n(C)c4ccccc4c3n2C)cc1", "Potency": "inactive"},
      {"smiles": "Cc1ccccc1CCNC(=O)C1CCN(c2nc3ccccc3nc2C(F)(F)F)CC1", "Potency": "inactive"},
      {"smiles": "CSc1nn(Cc2cccc(C)c2)c(N)c1S(=O)(=O)c1ccccc1", "Potency": "inactive"},
      {"smiles": "CCC1=Nc2cc(C(=O)NCC(C)c3ccccc3)ccc2Sc2ccc(C)cc21", "note": "(stereo unspecified)", "Potency": "inactive"},
      {"smiles": "COc1ccc(S(=O)(=O)NCCSc2nnnn2-c2ccccc2)cc1", "Potency": "inactive"},
      {"smiles": "CC1=C(C(=O)OCC2CCCCC2)C(c2c(F)cccc2Cl)CC(=O)N1", "note": "(stereo unspecified)", "Potency": "inactive"},
      {"smiles": "Cc1[nH]c2ccccc2c1SCC(=O)Nc1nccs1", "Potency": "inactive"},
      {"smiles": "Clc1ccc(Cc2nnc(-c3cccs3)o2)cc1", "Potency": "11.2 µM (active)"},
      {"smiles": "Brc1cccc(-c2nnn3c2nc(NC2CCCCC2)c2ccccc23)c1", "Potency": "inactive"},
      {"smiles": "COCn1c(COc2ccccc2)nc2ccccc21", "Potency": "12.6 µM (active)"},
      {"smiles": "COc1ccc2c(c1)c(N1CCCC1=O)c(C(=O)Nc1ccccc1C(F)(F)F)n2C", "Potency": "inactive"},
      {"smiles": "COc1ccc(-n2c(=O)c3c(c4cc(OC)ccc4n3C)n(Cc3cccc(C)c3)c2=O)cc1", "Potency": "inactive"},
      {"smiles": "O=C(NCC12CC3CC(CC(C3)C1)C2)c1cc2nc(-c3ccccc3)cc(C(F)(F)F)n2n1", "Potency": "inactive"},
      {"smiles": "CCSc1ccccc1C(=O)Nc1ccc2c(c1)OCO2", "Potency": "11.2 µM (active)"},
      {"smiles": "CC(C)c1ccc(C(=O)NCCCc2ccccc2)cc1", "Potency": "10 µM (active)"},
      {"smiles": "O=C(Cc1cccc2ccccc12)Nc1ccc2oc(-c3ccccc3)nc2c1", "Potency": "11.2 µM (active)"},
      {"smiles": "COc1cccc2sc3cc(NCC[C@@H]4CCCN4C)ccc3c(=O)c12", "Potency": "11.2 µM (active)"},
      {"smiles": "O=C(CN1CCC(NC(=O)Nc2ccccc2)CC1)Nc1cccc([N+](=O)[O-])c1", "Potency": "inactive"},
      {"smiles": "Cc1ccc(-n2c(=O)c3cccnc3n2CC(=O)NCc2ccc(F)cc2)cc1C", "Potency": "inactive"},
      {"smiles": "C/C(=N\\NC(=O)c1cccnc1)c1ccc(-n2ccnc2)cc1", "Potency": "inactive"},
      {"smiles": "O=C(Nc1ccc2nc3n(c(=O)c2c1)CCCC3)c1ccc(Cl)nc1", "Potency": "inactive"},
      {"smiles": "CCN1CC(CN(C)Cc2nc(-c3ccc(Cl)cc3)no2)CC1=O", "note": "(stereo unspecified)", "Potency": "inactive"},
      {"smiles": "O=C(CSc1nc2ccccc2o1)N1CCN(c2ccccc2)CC1", "Potency": "inactive"},
      {"smiles": "COc1ccc(Cc2nc3ccc(C(=O)NCC4CCOCC4)cc3o2)cc1OC", "Potency": "inactive"},
      {"smiles": "CCOC(=O)C1CCCN(CC(=O)Nc2cc(C)c3c(=O)oc4ccccc4c3n2)C1", "note": "(stereo unspecified)", "Potency": "inactive"},
      {"smiles": "O=C(Nc1cccc([N+](=O)[O-])c1)N1CCc2ccccc2C1", "Potency": "10 µM (active)"},
      {"smiles": "Cc1ccc(-n2nnnc2CNC(=O)c2ccccc2C)cc1C", "Potency": "inactive"},
      {"smiles": "CC(C)(C)c1ccc(Oc2ccc(N)cc2)cc1", "Potency": "inactive"}
    ]}
  ]
}
